This note sets out measurements from PubChem BioAssay (NCATS).

Results filed as inconclusive are left out. Activity calls are given as the source filed them. For most assays here, calls follow the shape of the dose curve; as a rule, active = well fitted curve in the direction sought with a large enough effect; inconclusive = small, poorly fitted or top-dose-only effect, or another doubt; inactive = no such curve, though single readings can be large; an effect the other way counts as inactive or inconclusive.

For experiment [1] the following is noted: Ebola virus entry cell assay, ratio channel.
The nature of experiment [2]: qHTS assay for measurement of the activity of small molecule inhibitors on Zika virus induced Caspase-3 activity in human iPSC derived neural progenitor cells (hNPCs) (AID 1224857). Also: % of control where 0% means no effect; nearly all actives have a fitted effect of over 65% in size. The conditions noted are these: hNPCs ZIKV-induced caspase-3/7, Caspase-Glo luminescence, 6 h; series mostly up to 45.7 µM. In outline: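 Quantitative HTS format: human iPSC neural progenitors, 1 h compound pretreatment, ZIKV 2 FFU/cell for 6 h at 37 C. Percent inhibition derived from luminescent caspase-3/7 signal between uninfected and infected controls.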
For orientation: qHTS replaces the single test concentration by a dilution series.

Experiment [3] can be described thus: qHTS assay for measurement of the activity of small molecule inhibitors on Zika virus induced Caspase-3 activity in human astrocytoma cells (AID 1224859).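 Also: plate controls were ZIKV-infected untreated cells for no effect and uninfected cells for full effect.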 Particulars: SNB-19 ZIKV-induced caspase-3/7, luminescence, 6 h; series mostly up to 45.7 µM. The method, boiled down:
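Readout is luminescence from Caspase-Glo 3/7 added after a 6 h ZIKV infection (2 FFU/cell) of compound-pretreated (1 h) SNB-19 cells; data expressed as % inhibition versus uninfected and infected wells.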

Experiment [4] in a line: qHTS assay to identify small molecule inhibitors of chordoma cells - UCH-1 (AID 1259355). Also: % is scaled to controls: 0 for no effect and ±100 for the full control effect; nearly all actives have a fitted effect of over 55% in size. Particulars: UCH-1 chordoma viability, CellTiter-Glo, 48 h, combination; series mostly up to 46.1 µM. The method, boiled down:
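Cells (800/well) were seeded and left overnight at 37 C, 5% CO2, then treated with drugs at 15 concentrations plus a combination mix of auranofin, camptothecin, doxorubicin, rubitecan and topotecan. Viability after 48hr was read by CellTiter-Glo luminescence.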

Experiment [5] is described as follows: qHTS assay to identify small molecule inhibitors of chordoma cells - UCH-2 (AID 1259356). Also: % is scaled to controls: 0 for no effect and ±100 for the full control effect. The conditions noted are these: UCH-2 chordoma viability, CellTiter-Glo ATP luminescence, 48 h; series mostly up to 46.1 µM.
Experiment [6] can be described thus: Immunotoxin (HA22) sensitization/mitigation study. Vehicle arm (PBS) (AID 1159510; call rule not given here; also: potency is read from the fitted curve at half-maximal effect). The conditions noted are these: cancer cells viability with PBS vehicle (HA22 study); series mostly up to 46.1 µM.
Experiment [7] in a line: Immunotoxin (SS1P) sensitization/mitigation study. Vehicle arm (DMEM) (AID 1159513; call rule not given here; also: potency is read from the fitted curve at half-maximal effect). The conditions noted are these: cell viability with vehicle (DMEM); series mostly up to 46.1 µM.
A short description of experiment [8]: High-throughput drug toxicity screening in the BPDCN cell line Gen2.2 (AID 1224824; call rule not given here;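 also: cells exposed to compounds for 48 h before reading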). The conditions noted are these: Gen2.2 BPDCN cells; at 45.8 µM (top of the series). The method, boiled down:
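Gen2.2 cells (500/well) in phenol red-free RPMI with 10% FBS were exposed to compounds for 48 h at 37 °C, 5% CO2. Viability was read by CellTiter-Glo luminescence and normalized to DMSO (100%) and 9.2 uM bortezomib (0%).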

The nature of experiment [9]: High-throughput drug toxicity screening in the BPDCN cell line Cal-1 (AID 1224825; call rule not given here). Particulars: Cal-1 BPDCN cell viability, qHTS; at 45.8 µM (top of the series). In outline: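 Cal-1 cells, 500 per well in phenol-red-free RPMI with 10% FBS, exposed to compounds for 48 hours at 37C, 5% CO2. Viability read by CellTiter-Glo luminescence; percent activity normalized to DMSO (100%) and 9.2 uM bortezomib final (0%).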

Experiment [10] in a line: qHTS Screen of the MIPE 4.0 Collection Against Ewings Sarcoma (RDES) (AID 1259252). Also: nearly all actives have a fitted effect of over 35% in size. Also: potency is read from the fitted curve at half-maximal effect. The conditions noted are these: RD-ES Ewing sarcoma viability, CellTiter-Glo, 48 h; series mostly up to 45.8 µM. In outline: (§1)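 Dose series incubated 48 h with cells in RPMI plus 5% FBS, glutamine and penicillin/streptomycin; cell viability then quantified via CellTiter-Glo.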
The nature of experiment [11]: qHTS Screen of the MIPE 4.0 Collection Against Ewings Sarcoma (TC71) (AID 1259253). Also: nearly all actives have a fitted effect of over 40% in size. Also: potency is read from the fitted curve at half-maximal effect. The conditions noted are these: TC71 Ewing sarcoma viability, CellTiter-Glo, 48 h; series mostly up to 45.8 µM. The method, boiled down: as §1
Experiment [12] can be described thus: qHTS Screen of the MIPE 4.0 Collection Against Ewings Sarcoma (EW8) (AID 1259255). Also: nearly all actives have a fitted effect of over 35% in size. Also: potency is read from the fitted curve at half-maximal effect.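 As to viability: 100% = DMSO-treated cells and 0% = medium-only wells without cells.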 The conditions noted are these: EW8 Ewing sarcoma viability, CellTiter-Glo, 48 h; series mostly up to 45.8 µM. The method, boiled down:
as §1

Experiment [13] in a line: qHTS Screen of the MIPE 4.0 Collection Against Ewings Sarcoma (TC32) (AID 1259256). Also: nearly all actives have a fitted effect of over 45% in size. Also: potency is read from the fitted curve at half-maximal effect. Particulars: TC32 Ewing sarcoma viability, CellTiter-Glo, 48 h; series mostly up to 45.8 µM. The method, boiled down: as §1
Experiment [14] in a line: Identifying Small Molecule Inhibitors of Pancreatic Cancer Stem Cells (A2780, Spheroid) (AID 1259357). Also: potency is read from the fitted curve at half-maximal effect.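 Also: spheroids pre-formed over 14 days in stem cell medium on hydrogel; compound exposure lasted 48 h before the ATP luminescence read.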 Particulars: Potency: A2780 spheroid viability; series mostly up to 46.1 µM. The method, boiled down:
(§2)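 Spheroids grown 14 days in stem cell media on nonadherent hydrogel before screening; cells attached 4 h, then compound exposure 48 h at 37C, 5% CO2. CellTiter-Glo luminescence normalized to DMSO (no inhibition) and no-cell wells (full inhibition).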

Experiment [15] in a line: Identifying Small Molecule Inhibitors of Pancreatic Cancer Stem Cells (SN12C, Spheroid) (AID 1259360). Also: potency is read from the fitted curve at half-maximal effect. The conditions noted are these: Potency: SN12C spheroid viability; series mostly up to 46.1 µM. In outline:
as §2

A short description of experiment [16]: Identifying Small Molecule Inhibitors of Pancreatic Cancer Stem Cells (A278, Adherent) (AID 1259361). Also: nearly all actives have a fitted effect of over 35% in size.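 As to viability (% of control): 100% = DMSO-treated cells and 0% = cell-free media-only wells.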 Particulars: series mostly up to 46.1 µM. In outline:
(§3)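 Endpoint: ATP-based luminescence, 48 h drug exposure. Bortezomib at 9.2 uM final as full-kill control; DMSO vehicle as negative control; activity normalized between vehicle and cell-free wells.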

Experiment [17] in a line: Identifying Small Molecule Inhibitors of Pancreatic Cancer Stem Cells (SN12C, Adherent) (AID 1259358).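 Also: potency is read from the fitted curve at half-maximal effect; cell survival measured after 48 h of compound exposure.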 The conditions noted are these: viability/growth inhibition; series mostly up to 46.1 µM. The method, boiled down: as §3
A short description of experiment [18]: Identifying Small Molecule Inhibitors of Pancreatic Cancer Stem Cells (Panc1, Adherent) (AID 1259362). Also: potency is read from the fitted curve at half-maximal effect. Particulars: Potency: viability; series mostly up to 46.1 µM. The method, boiled down: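 Luminescent ATP readout (CellTiter-Glo) quantifies surviving cells after a 48 h drug incubation. Normalization uses DMSO wells as no inhibition and media-only wells as full inhibition; bortezomib served as positive control.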

For `CCC(C(N)=O)N1CCCC1=O` (stereo not given), the result in experiment [1] and in [3] was inactive. Also, the Potency entry in experiment [2], in [4] and in experiment [5] was “inactive” in each case.
Consider `CCN(C(C)=O)c1cccc(-c2ccnc3c(C#N)cnn23)c1`, for which the result in [1] and in experiment [3] was inactive. Also, the Potency entry in [2], in experiment [4] and in experiment [5] was “inactive” each time.
As to `C=CC(=O)Nc1cc2c(Nc3ccc(F)c(Cl)c3)ncnc2cc1OCCCN1CCOCC1`, the Potency was 18.7 µM (active) in experiment [6] and 26.4 µM (active) in experiment [7].
For `CC1=C(/C=C/C(C)=C/C=C/C(C)=C/C(=O)Nc2ccc(O)cc2)C(C)(C)CCC1` the same measures were 1.87 µM (active) and 23.5 µM (active).
Regarding `Cc1ccc(-c2cc(C(F)(F)F)nn2-c2ccc(S(N)(=O)=O)cc2)cc1`, the AC50 – broadly, the concentration giving half of the maximal activity seen – in experiment [1] was 11.2 µM (active). Also, the figures for the Potency in experiment [6] and in experiment [7] were 48.1 µM (active) and 38.2 µM (active), respectively.
Consider `CO[C@@H](C(=O)N1Cc2[nH]nc(NC(=O)c3ccc(N4CCN(C)CC4)cc3)c2C1)c1ccccc1`, for which the Potency in experiment [6] is 0.332 µM (active); in [7] it was 23.5 µM (active).
On the same counts, the results for `CCCc1nc2c(C)cc(-c3nc4ccccc4n3C)cc2n1Cc1ccc(-c2ccccc2C(=O)O)cc1` are 26.4 µM (active) and “inactive”.
Take `CCCC(C)(COC(N)=O)COC(=O)NC(C)C` (stereo not given): the outcome in [1] and in experiment [3] was inactive. In experiment [8], the cell viability, % of control (lower = more cytotoxic) is 386%. The viability (% of control) in [9] was 110%. The Potency entry in [10], in [11], in [12], in experiment [13], in experiment [4] and in [5] was “inactive” each time.
Consider `CC(C)C[C@H](NC(=O)[C@H](CCc1ccccc1)NC(=O)CN1CCOCC1)C(=O)N[C@@H](Cc1ccccc1)C(=O)N[C@@H](CC(C)C)C(=O)[C@@]1(C)CO1`, for which the values for the Potency in experiment [6] and in experiment [7] were 0.0015 µM (active) and 0.0418 µM (active), respectively.
As to `CN(C)CCN(C)CCc1ccc(Cl)c(Cl)c1`, the Potency in experiment [6] and in experiment [15] was 18.7 µM (active) in each case. Besides, the Potency entry in experiment [7], in [10], in experiment [11], in experiment [12], in [13] and in [14] was “inactive” throughout. In addition, the cell viability, % of control (lower = more cytotoxic) in experiment [8] amounted to 137%. Further, in experiment [9], the viability (% of control) worked out at 92.7%. Further, in [3], the compound was called inactive. Further, the IC50 (viability decrease) result in [16] was “inactive”.
`C[C@@H]1[C@@H](CC(C[C@H]2O[C@@H]3O[C@]4(C)CC[C@@H]5[C@H](C)CC[C@@H]([C@H]2C)[C@@]35OO4)C[S+](=O)([O-])c2ccc(COC(=O)N(C)C)cc2)O[C@@H]2O[C@]3(C)CC[C@H]4[C@H](C)CC[C@@H]1[C@@]24OO3` (stereo not given in full): the Potency is 0.0332 µM (active) in [6]; 0.418 µM (active) in experiment [7]; 0.418 µM (active) in experiment [10]; 0.332 µM (active) in experiment [11]; 0.264 µM (active) in experiment [12]; 0.469 µM (active) in experiment [13]. In addition, the Potency in experiment [14] is 0.059 µM (active); in [17] it was 0.118 µM (active); in experiment [18] it was 0.0372 µM (active). In addition, the cell viability, % of control (lower = more cytotoxic) in experiment [8] was found to be 15.5%. In addition, the viability (% of control) in experiment [9] came to 13.4%. Also, the Potency entry in experiment [2] is “inactive”. Moreover, the compound was called inactive in experiment [3]. In addition, in experiment [16], the IC50 (viability decrease) is 0.0418 µM (active).
With `Cn1ccc2cc3c(cc21)CCN3C(=O)Nc1cccnc1`, the Potency result in experiment [6] and in experiment [7] was “inactive” in each case.
Consider `CC(C)CC(N(C)C)C1(c2ccc(Cl)cc2)CCC1` (stereo not given), for which the result in [1] and in experiment [3] was inactive. In addition, in [8], the cell viability, % of control (lower = more cytotoxic) came to 134%. The viability (% of control) in [9] is 105%. For the same compound, the Potency result in experiment [2], in experiment [4] and in experiment [5] was “inactive” in each case. In addition, the Potency in [12] was 18.7 µM (active).
As for `Nc1ncn([C@@H]2O[C@H](CO)[C@@H](O)[C@H]2O)c(=O)n1`, the outcome in experiment [1] was inactive. Further, the Potency in [6] was 4.18 µM (active); in experiment [7] it was 14.8 µM (active).
With `CO[C@]12CC[C@@]3(C[C@@H]1[C@](C)(O)C(C)(C)C)[C@@H]1Cc4ccc(O)c5c4[C@@]3(CCN1CC1CC1)[C@H]2O5`, the result in experiment [1] and in [3] was inactive.
Take `CN(C)C(=N)N=C(N)N`: the result in experiment [1] was inactive. Further, the Potency entry in experiment [6] and in [7] was “inactive” each time.
For the compound `NCC1(CC(=O)O)CCCCC1`, the outcome in [1] and in experiment [3] was inactive. Further, the cell viability, % of control (lower = more cytotoxic) in experiment [8] is 114%. Also, in experiment [9], the viability (% of control) amounted to 104%. Further, the Potency entry in experiment [2], in experiment [4] and in [5] was “inactive” throughout.
In the case of `COc1cc2c(N3CCN(C(=O)Nc4ccc(OC(C)C)cc4)CC3)ncnc2cc1OCCCN1CCCCC1`, the Potency in experiment [6] is 20.9 µM (active).
